Laboratory results: PubChem BioAssay AID1053175 (ICCB-Longwood Screening Facility, Harvard Medical School, 2014)
“And” between values parts separate entries of the source, which are not always exact repeats. Equal entries are not always repeated. In all, about 330,000 compounds went through this assay and about 700 (0.21%) were called active.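 The calls were made as follows: active = OD600 absorbance below the run mean of sample wells minus 3.6 SD, in any replicate (cut at about 0.56 in these data); inactive = the rest.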 The sample as a whole holds a higher share of actives than the screen did.

Assay: E. coli growth inhibition, primary screen, OD600 (AID 1053175)
Settings: Escherichia coli growth, OD600, 23 h; hits give low values

OD600 absorbance, active:
Cc1nnc(NN=Cc2ccccn2)[nH]c1=O 0.466
Cc1c(CN2CCC(CO)(CCOc3ccccc3)CC2)[nH]c2ccc(Cl)cc12 0.527
Cc1cccc(NC(=S)Nc2ccc(Cl)c(Cl)c2)c1 0.495
Cn1ccc(=Nc2ccc(NC(=O)c3ccc(N=c4ccn(C)c5ccc([N+](=O)[O-])cc45)cc3)cc2)cc1 0.104
CCC(C)N1CCC2(CC1)N=c1c(c3c4c5c(C)c(O)c3c(O)c1=NC(=O)C(C)=CC=CC(C)C(O)C(C)C(O)C(C)C(OC(C)=O)C(C)C(OC)C=CO[C@@](C)(O5)C4=O)N2 (stereo not given in full) 0.076
Oc1c(CN2CCN(c3ccc(F)cc3)CC2)cc(Cl)c2cccnc12 0.332
FC(F)(F)c1cccc(NC(=S)Nc2cccc(Cl)c2)c1 0.501
COc1c(N2CCN(C(=S)Nc3ccccc3F)C(C)C2)c(F)cc2c(=O)c(C(=O)O)cn(C3CC3)c12 (stereo not given) 0.071
COC(=O)c1cc(C(=O)NC(C)C2CC3CCC2C3)cc([N+](=O)[O-])c1 (stereo not given) 0.52
Cc1cccc(NC(=O)c2ccc([N+](=O)[O-])o2)c1 0.475
CCCCNC(=O)c1cn(CC)c2cc(N3CCN(C(=O)c4ccco4)CC3)c(F)cc2c1=O 0.458
CSc1nsc(NC(=O)Nc2ccccc2)n1 0.445

OD600 absorbance, inactive:
S=C(Nc1cccc(Cl)c1)Nc1ccc2c(c1)OCCO2 0.613
ON=Cc1cccn1-c1nccs1 0.697
Cc1cc([N+](=O)[O-])cc(C)c1OCC(=O)NN=Cc1ccc(OC(=O)c2ccccc2Br)cc1 0.708
CCOC(=O)C1C2COc3ccc(Cl)cc3C2N2C(=O)c3ccc(C)cc3NC(=O)[C@@]12C (stereo not given in full) 0.705
NC(CCCN1CCCCC1)=NO 0.705
CC(=NNC(=O)c1ccncc1)c1cc2ccccc2o1 0.717
COC(=O)C1CC2CCC(O)CC2N1Cc1ccc(C(F)(F)F)cc1 (stereo not given) 0.627 and 0.652
COc1cc(C=NNC(=O)c2ccc3c(c2)OCCO3)cc(Br)c1O 0.712
COc1cccc(C=NNc2nc3ccccc3n3cnnc23)c1 0.749
Cc1occc1C(=O)NN=Cc1cccc2ccccc12 0.677
O=C(Nc1ccc(C(=O)N2CCOCC2)cc1)Nc1cccc(C(F)(F)F)c1 0.664
O=C(C=Cc1ccccc1)NCCSCc1ccccc1Cl 0.63
CNc1nc(C)nc(NN=Cc2ccccc2)n1 0.682
CC(NC(=O)C(=O)NN=Cc1ccc(Cl)cc1)c1ccccc1 (stereo not given) 0.673
O=C(C=CNNC(=O)c1ccccc1)c1ccc(Br)cc1 0.66
CCOC(=O)C1(CCOc2ccccc2)CCN(Cc2cc(OC)c(O)cc2Cl)CC1 0.602
O=C(NN=Cc1ccc(O)cc1)c1ccc(COc2cc(Cl)ccc2Cl)o1 0.778
O=C(Nc1ccccc1C(=O)NN=Cc1ccncc1)c1ccccc1 0.706
O=C(CCNc1n[nH]c(=O)[nH]c1=O)NN=Cc1ccc(Cl)cc1 0.691
CC(=O)Oc1ccc(C(C)=NN2CCN(Cc3ccc(Cl)cc3)CC2)cc1 0.707
O=C(NN=Cc1ccoc1)c1ccc([N+](=O)[O-])cc1 0.694
CCn1c(C)nc2cc(C(=O)NN=C(C)c3ccc(N4CCOCC4)cc3)ccc21 0.666
O=C(Nc1nnc(COc2ccccc2)s1)Nc1ccccc1F 0.649
COc1ccc(CN2C(CC(=O)O)c3ccccc3S2(=O)=O)cc1 (stereo not given) 0.676
COc1ccc(C(=O)ON=C2CCS(=O)(=O)c3sccc32)cc1 0.66
Cc1c(C=O)c2ccccc2n1CC(=O)O 0.701
Fc1cccc(CCN2CCNCC2Cc2ccccc2)c1 (stereo not given) 0.658
Cc1ccc(C(=O)N2C3CN(C)C(=O)[C@@]2(Cc2ccccc2)C2C(=O)N(C)C(=O)C32)cc1 (stereo not given in full) 0.672
CCN=c1scc(C)n1N=Cc1cc(Br)c(O)c(OC)c1 0.689
Cc1ccc(C(=O)NN=Cc2c[nH]c3ccccc23)o1 0.69
CCOC(=O)C1C2COc3cc(OC)ccc3C2N2C(=O)N(c3cccc(F)c3)C(=O)[C@@]12C (stereo not given in full) 0.694 and 0.697 and 0.645
CCn1cc(S(=O)(=O)c2cccc(C)c2)c(=O)c2cc(F)c(N3CCN(C)CC3)cc21 0.662
O=C(COC(=O)c1ccc(F)cc1)NCC1COc2ccccc2O1 (stereo not given) 0.688
CN(C)c1ccc(C=NNC(=O)Cn2nnc3ccccc32)cc1 0.725
O=C(C=Cc1cccs1)N1CCC2(CC1)Oc1ccc(F)cc1C(=O)C21CC(c2ccccc2)=NO1 (stereo not given) 0.718
CCCOc1ccc(CNC(=S)NN=Cc2ccc([N+](=O)[O-])cc2)cc1 0.66
CCOc1ccccc1C(=O)NN=Cc1coc2ccc(Cl)cc2c1=O 0.656
CCc1n[nH]c(=S)n1N=Cc1c(O)ccc2ccccc12 0.677
Cc1cccc(NC(=S)NC23CN4CN(CN(C4)C2)C3)c1 0.691
CC(=O)NC(=S)Nc1ccc(NC(=S)NC(=O)c2ccc([N+](=O)[O-])cc2)cc1 0.699
O=[N+]([O-])c1cccc(C=NN2CCN(c3ccccn3)CC2)c1 0.693
CC(/C=C/c1ccccc1)=NNc1nc(C)cc(C)n1 0.667
CC(C=NNC(=O)c1ccc2c(c1)OCO2)c1ccccc1 (stereo not given) 0.695
CC(C)=CCC[C@](C)(OC1OC(COC2OCC(O)C(O)C2O)C(O)C(O)C1O)C1CC[C@]2(C)C1C(O)CC1[C@@]3(C)CCC(OC4OC(CO)C(O)C(O)C4O)C(C)(C)C3CC[C@]12C (stereo not given in full) 0.621
CCNC(=S)N1CCN(C(=O)c2ccco2)CC1 0.73
Cc1nn(-c2ccccc2)c(C)c1C=NNC(=O)c1cc(-c2cccs2)[nH]n1 0.602
CCCSc1ccc(C2N[C@@](CC(C)C)(C(=O)OC)C3C(=O)N(CC)C(=O)C23)cc1 (stereo not given in full) 0.649
Cc1cccc(C)c1NC(=S)N(Cc1cccnc1)Cc1ccccc1Cl 0.706
c1ccc(N=C2N=C(Nc3ccccn3)c3ccccc32)nc1 0.705
O=C(CCCN1C(=O)CCC1=O)Nc1ccc(Cl)c(C(F)(F)F)c1 0.702
COc1cc(C=Nn2cnnc2)ccc1OCCOc1ccccc1 0.782
CCCCCCn1cc(C(=O)O)c(=O)c2cc(F)c(N3CCCCC3)cc21 0.628
CCOC1OC(C(N)=O)=CC(c2ccccc2)C1CCCO (stereo not given) 0.702 and 0.686
[N-]=[N+]=NCC(Cc1ccccc1)N1CCN(Cc2ccccc2)CCC1=O (stereo not given) 0.705
Cc1ccc(-c2nn(-c3ccccc3)cc2C(=O)NC2CCC(O)CC2)cc1 (stereo not given) 0.658
O=C1CCCC(=NNC(=O)c2cc(NS(=O)(=O)c3cccs3)cc(NS(=O)(=O)c3cccs3)c2)C1 0.669
CC=C(C)C(=O)NCCN1C2=NCC(C)N2CC1Cc1ccc(O)cc1 (stereo not given) 0.694
O=C(NN=Cc1ccco1)c1cccs1 0.606
CCOC(=O)C1C2COc3cc(OC)ccc3C2N2C(=O)N(c3ccc(C(F)(F)F)cc3)C(=O)[C@@]12C (stereo not given in full) 0.696 and 0.712
CC(C(=O)N1CCNCC1)n1cc(CCC(=O)O)nn1 (stereo not given) 0.694
CC(Oc1ccccc1)C(=O)NN=Cc1ccccn1 (stereo not given) 0.654
COc1ccc(C2C=CCN(S(=O)(=O)C=Cc3ccccc3)C(Cc3ccccc3)C(=O)N2Cc2ccc(F)cc2)cc1 (stereo not given) 0.733
COc1ccc(/C=C(\NC(=O)c2ccccc2)C(=O)NN=Cc2cccnc2)cc1 0.669
O=C(CNC(c1ccccc1)c1ccccc1)Nc1ccc(F)cc1 0.694
CC(=NNc1nnc(C)c(=O)[nH]1)C(=O)O 0.72
COC(=O)C1=C(C)N(Cc2ccco2)C(=O)NC1c1cccc(C(F)(F)F)c1 (stereo not given) 0.7
O=C(O)c1cc(O)c2c(c1)C(C1c3cc(C(=O)O)cc(O)c3C(=O)c3c(OC4OC(CO)C(O)C(O)C4O)cccc31)c1cccc(OC3OC(CO)C(O)C(O)C3O)c1C2=O (stereo not given) 0.667
Cc1cc(C(=O)NN=Cc2cccc3ccccc23)c(C)o1 0.686
COC(=O)c1cccc(C23CC4(C2)C(CN(CC2CCCCC2)C4c2ccccc2)C3c2ccccc2)c1 (stereo not given) 0.699
CCOc1cc(C=NNc2ncnc(Cl)c2N)ccc1O 0.682
CCN1C(Nc2ccccc2)=NCC1CC(C)C (stereo not given) 0.698
CC1CN(C(C)CO)C(=O)c2cc(NC(=O)Cn3cnnn3)ccc2OC1CN(C)Cc1ccc(Cl)c(Cl)c1 (stereo not given) 0.734
C=CCSc1nsc(NC(=O)Nc2cccc(C(C)=O)c2)n1 0.61
CC(C)CC(CSc1ccccc1)N1CCN(C)CCC1=O (stereo not given) 0.708
COc1ccc(C2C3C(=O)N(C(C)(C)C)C(=O)C3[C@]3(C)C(=O)N(c4cccc(C)c4)C(=O)N23)cc1 (stereo not given in full) 0.681
O=C(O)c1ccc(NN=Cc2ccc(-c3ccc(Cl)cc3Cl)o2)cc1 0.671
O=C(O)c1cc2c(o1)CCCC2=NO 0.711
Cc1nnc(NCCO)c2ccccc12 0.66
